Consider 14 molecules from PubChem BioAssay (NCI).

Structures are written as SMILES. About 83,000 compounds went through this panel and 20% of them were active in at least one assay; those are over-represented in the sample as a whole.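 Testing used 96-well plates and a 48-hour single-concentration exposure. Example: -40 means 40% of the starting cells died.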 A number with no mark means an inactive call. Activity calls are given as the source filed them. The calls were made as follows: active = growth percent below 10; inactive = the rest.

Assay in all cases: NCI-60 one-dose screen, 48 h (100 = growth as untreated, 0 = no growth, -100 = all killed)
Holding throughout (settings): 10 µM

For test [1], the system named is RPMI-8226 leukemia.
The subject of test [2] is OVCAR-8 ovarian.
The subject of test [3] is OVCAR-5 ovarian.
Test [4] has as its system OVCAR-4 ovarian.
Test [5] concerns SK-OV-3 ovarian.
In test [6] the test system is IGROV1 ovarian.
Test [7] has as its system OVCAR-3 ovarian.
For test [8], the system named is HS 578T breast.
For test [9], the system named is NCI/ADR-RES ovarian.
Test [10] relates to T-47D breast.

Turning to `COc1ccc2c(c1)/C(=C\c1c[nH]c3ccc(OC)cc13)C(=O)N2`, the growth in test [1] was 36.7%; in [2] it was 59.7%; in test [3], 64.8%; in test [4], 57.6%; in [5], 52.8%; in [6], 41.7%. Also, the growth is 52.6% in test [7], 46.9% in test [8], 28.1% in test [9] and 49.7% in [10].
Take `COc1ccc(-c2nn(-c3cccc(NC(=O)c4cc(C(F)(F)F)cc(C(F)(F)F)c4)c3)cc2-c2ccncc2)cc1Cl`: the growth in [1] is 47.7%; in test [2], 66.4%; in test [3], 87.4%; in test [4], 76.4%; in test [5] it was 75.2%; in test [6] it was 77.2%. Besides, the growth in test [7] is 54.1%; in [8], 71.5%; in test [9] it was 59.9%; in test [10] it was 51.5%.
Regarding `CSc1nn(-c2ccccc2)c2ncnc(Oc3ccccc3)c12`, the growth was 84.5% in test [1]; 99% in test [2]; 96.2% in [3]; 86.9% in [4]; 104% in [5]; 87.4% in [6]. For the same molecule, the growth in test [7] was 91.2%; in [8], 148%; in [9], 96.6%; in [10], 87.7%.
Consider `CN(C)CCN1C(=O)c2cccc3c(-c4ccc5ncn(C6CCCCC6)c5c4)ccc(c23)C1=O`, for which the growth in test [1] is 7.51% (active); in test [2], 14.7%; in [3] it was 35.8%; in [4], 30.8%; in test [5] it was 23%; in test [6], 20.4%. Moreover, the growth in test [7] is 37.6%; in test [8], 40.8%; in [9], 20.1%; in test [10] it was 27.8%.
In the case of `COc1cc(-c2cc(/C=C3\C(=O)Nc4ccccc43)[nH]n2)cc(OC)c1OC`, the growth in test [1] is 24.3%; in test [2], 40.8%; in [3], 77.6%; in [4], 42%; in [5], 87.5%; in [6], 43%. For the same molecule, the growth in test [7] is 57.8%; in test [8], 49.6%; in [9], 35.2%; in test [10] it was 20.9%.
On to `COc1ccc(-c2ccc(-c3ccc(C(=N)N)cn3)o2)cc1`, for which the growth in test [1] was 28.3%; in test [2] it was 76.3%; in [3], 76.9%; in test [4] it was 61.4%; in test [5], 78.4%; in [6] it was 75.2%. In addition, the growth in test [7] is 97.1%; in test [8], 94.1%; in test [9], 88.1%; in [10], 69.1%.
As to `N=c1nc(N)ncn1-c1ccccc1`, the growth in test [1] was 97.7%; in [2] it was 99.5%; in [3], 95%; in test [4], 100%; in test [5], 96.3%; in test [6], 104%. In addition, the growth is 116% in test [7], 101% in [8], 102% in test [9] and 86.5% in test [10].
`O=[N+]([O-])c1ccc(Oc2cc(Cl)c(Cl)cc2Cl)c(C(F)(F)F)c1`: the growth in test [1] was 97.3%; in test [2], 97.8%; in [3], 87%; in [4], 93.8%; in test [5] it was 103%; in [6] it was 96.5%. For the same molecule, the growth in [7] is 105%; in test [8] it was 104%; in test [9], 109%; in test [10], 107%.
`COc1ccc2c(c1)N(CCO)C1=C(C(=O)OC1)C2c1cc(OC)c(OC)c(OC)c1` (stereo not given): the growth in test [1] was 18.7%; in test [2] it was 7.94% (active); in [3], 39.8%; in test [4], 51%; in test [5], 20.6%; in test [6], 9.98% (active). Moreover, the growth in test [7] was -53.2% (active); in [8] it was -6.85% (active); in test [9], -14.7% (active); in test [10], 71.9%.
Turning to `Clc1ccc(/C=C2\CCCC3=C2N=C2SC=NN2C3c2ccc(Cl)cc2)cc1` (stereo not given), the growth in test [1] was -12.1% (active); in test [2], 91.4%; in test [3], 107%; in test [4], 92.1%; in test [5] it was 109%; in [6] it was 104%. In addition, the growth was 112% in [7], 96.6% in test [8], 102% in test [9] and 88.2% in [10].
As for `CN1CCC(CNc2cc(C3(C(=O)Nc4cc(C(=O)Nc5ccc(Cl)c(C(F)(F)F)c5)ccc4F)CC3)ncn2)CC1`, the growth was -32% (active) in [1]; 44.3% in [2]; 71.6% in [3]; 81.1% in test [4]; 45.9% in test [5]; 54.8% in test [6]. Besides, the growth is 29.4% in test [7], 13.6% in test [8], 86.7% in test [9] and 63.7% in test [10].
As to `c1ccc([I+]c2ccccc2)cc1`, the growth in test [1] is 46.7%; in test [2] it was 39.2%; in [3] it was 85.2%; in test [4], 66%; in [5] it was 68.7%; in test [6], 45.6%. Further, the growth in test [7] was 62.7%; in test [8], 116%; in test [9], 91.5%; in [10] it was 76.8%.
As for `CCc1ccc2c(c1)N(CCO)C1=C(C(=O)OC1)C2c1cc(OC)c(OC)c(OC)c1` (stereo not given), the growth in test [1] was 18.3%; in test [2] it was 8.75% (active); in test [3] it was 36.6%; in test [4], 48.6%; in test [5], 23.4%; in test [6], 10.1%. Besides, the growth was -57.6% (active) in test [7], 1.11% (active) in test [8], -3.11% (active) in [9] and 59.7% in test [10].
Take `C#Cc1ccc(-n2c(/C=C/c3cc(OC)cc(OC)c3)nc3ncccc3c2=O)cc1`: the growth was 25.1% in test [1]; 66.8% in test [2]; 129% in test [3]; 60.2% in test [4]; 68.1% in test [5]; 91.9% in [6]. The growth in test [7] was 76.4%; in test [8], 88%; in [9], 77.1%; in test [10], 71.8%.
